# Data: PubChem BioAssay AID504466 (National Center for Advancing Translational Sciences (NCATS), 2011)
# Screen size: about 330,000 compounds; about 4,200 (1.3%) were called active. Not shown: some 6% with an inconclusive outcome. This is one part of a sample in which actives are shown more often than they occur. Unmarked numbers belong to inactive results. Calls come from the whole dose curve; as a rule, active = well fitted activation curve with a large enough effect; inconclusive = small, poorly fitted or top-dose-only effect; inactive = no such curve, though single readings can be large or run the other way.
# Assay: qHTS screen for small molecules that induce genotoxicity in human embryonic kidney (HEK293T) cells expressing luciferase-tagged ELG1; note: nearly all actives have a fitted effect of over 60% in size; for activity change, positive = activation: % of control where 0% means no effect
# Details: HEK293T ELG1-luciferase reporter, luminescence, 16 h; series mostly up to 46 µM; activity change, positive = activation: at the top concentration
# Summary of the method: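 After overnight (16 hr) compound treatment at 37 °C, ELG1-luciferase HEK293T cells were lysed with ONE-Glo; luminescence quantified 30 min later at room temperature.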
# Potency is the fitted concentration of half-maximal effect.
SMILES,"activity change, positive = activation [%]",Potency
Cc1cc(C)nc(Nc2n[nH]c(-c3ccccc3N)n2)n1,–,2.31 µM (active)
COc1ccc(OC)c(-c2csc(-c3cccs3)n2)c1,3.44,–
C=CC[C@@H](CC(=O)N[C@H](CO)Cc1ccccc1)C(=O)N[C@@H](COC(=O)[C@@H](CC=C)Cc1ccc(F)cc1)Cc1c[nH]c2ccccc12,0.481,–
COc1ccc(/C=N/OCC(=O)N(Cc2ccccc2)c2ccccc2C(=O)O)cc1,1.68,–
C=CCC[C@H](Cc1ccc(F)cc1)C(=O)OC[C@@H](Cc1c[nH]c2ccccc12)NC(=O)[C@H](CC=C)CC(=O)N[C@H](CO)Cc1ccccc1,-3.43,–
CC(=O)C(CC(=O)N1CCCC1)C(=O)Nc1ccc(Cl)cc1 (stereo not given),2.38,–
COc1ccccc1Nc1ncnc2c1oc1ccccc12,–,14.6 µM (active)
CN(CC(=O)Nc1ccc(C(N)=O)cc1)S(=O)(=O)c1ccc2c(c1)OCCO2,-1.78,–
CN(CC(=O)NCCc1ccc(S(N)(=O)=O)cc1)CC(=O)Nc1ccc(F)c(F)c1F,-0.661,–
Cc1cccc(NS(=O)(=O)c2ccc(C)c(C(=O)NCc3cccnc3)c2)c1,-1.11,–
O=C(CN1C(=O)NC2(CCCCCCC2)C1=O)NCc1ccc(F)cc1,1.1,–
CCOc1ncccc1C(=O)Nc1ccc2c(c1)OCCO2,9.61,–
O=C(NCCc1ccco1)c1ccc(OCc2cn3ccccc3n2)cc1,9.93,–
CCCCCCSc1ccc([C@@H]2[C@H]3C(=O)N(CC)C(=O)[C@H]3[C@]3(C(=O)OC)CCCCN23)cc1,1.28,–
O=C(Nc1nc2cc3c(cc2s1)OCCO3)c1cccc(S(=O)(=O)N2CCOCC2)c1,-16.4,–
Cc1ccc(NC(=O)Cn2cnc3c(OCc4ccccc4)ncnc32)cc1C,3.02,–
CSc1ncccc1C(=O)Nc1cccc(S(=O)(=O)N2CCOCC2)c1,0.493,–
CCn1c(SCc2ccccc2)nc2c(c1=O)SCC2,4.43,–
Cc1nnc(NC(=O)c2ccc3nccnc3c2)s1,15.1,–
Cc1sc(NC(=O)c2ccc3ncsc3c2)c(C(N)=O)c1C,–,2.31 µM (active)
N#CNC1=NCN(CCc2ccccc2)CN1,-0.27,–
COCCNC(=O)COc1ccccc1C,3.83,–
COCCOC(=O)c1[nH]c2c(c1C)C(=O)CC(c1ccc(OC)cc1)C2 (stereo not given),-0.128,–
Cc1ccc(C(=O)NC2CCCC(C)C2C)cc1S(=O)(=O)N1CCCCC1 (stereo not given),–,18.3 µM (active)

SMILES,"activity change, positive = activation [%]",Potency
CC(C)C(NC(=O)c1c(F)cccc1F)C(=O)NNC(=O)c1ccccc1 (stereo not given),3.05,–
Cc1ccc2cc(/C=N/Nc3ccc(C(=O)O)cc3)c(Cl)nc2c1,–,18.3 µM (active)
Cc1ccc(NS(=O)(=O)c2ccc(C(C)C)cc2)cc1S(=O)(=O)N1CCOCC1,-5.95,–
Cc1cc(=O)n2[nH]c(-c3sccc3-n3c(C)ccc3C)cc2n1,-4.68,–
CCCCCCSc1ccc(-c2nc3ccc(Cl)cn3c2NCc2ccccc2)cc1,-2.3,–
Cc1ccc(-c2cn(S(=O)(=O)c3cccc([N+](=O)[O-])c3)nc2N)cc1,-4.12,–
CS(=O)(=O)c1ccc2nc(NC(=O)c3ccc(Cl)nc3)sc2c1,-1.91,–
N#Cc1cc([N+](=O)[O-])ccc1NC(=O)COC(=O)c1cnccn1,-4.95,–
COc1ccc(-c2nnc(SCc3cccnc3)o2)cc1,15.4,–
c1coc(CNc2ncnc3ccccc23)c1,-10.6,–
CCCCOC(=O)Nc1nnc(CC(=O)NCc2ccccc2)s1,10.2,–
Cc1c(Cl)cnc(NC(=O)COC(=O)C2CCCC2)c1Cl,4.12,–
COc1ccc(Nc2nc(NCc3ccco3)nc(N/N=C/c3ccccc3Cl)n2)cc1,-0.416,–
COc1cc(C)ccc1OCC(=O)OCC(=O)c1ccc[nH]1,3.48,–
COc1ccccc1OCCCC(=O)Nc1ccc2c(c1)OCCO2,4.27,–
O=C(CCNC(=O)c1ccc(Br)cc1)NCCCc1ccccc1,2.41,–
CCc1ccc(NC(=O)N2CCN(c3ccccc3)CC2)cc1,2.07,–
CC(C)c1ccc(C(=O)NCCCc2ccccc2)cc1,–,18.4 µM (active)
Cc1ccc(C(=O)NNC(=O)c2ccncc2)cc1S(=O)(=O)N1CCCCC1,1.41,–
CCOc1ccc(NC(=O)c2ccc(NC(=O)COC(=O)c3ccc(NC(=O)CC#N)cc3)cc2)cc1,–,5.17 µM (active)
C=CCC[C@@H](Cc1ccc(F)cc1)C(=O)OC[C@H](Cc1c[nH]c2ccccc12)NC(=O)[C@@H](CC=C)CC(=O)N(CCO)Cc1ccccc1,-11,–
COc1ccc(NC(=O)CNc2cc(S(=O)(=O)N3CCOCC3)ccc2N2CCOCC2)c(OC)c1,5.87,–
COc1ccc(CNC(=O)COC(=O)c2sccc2C)cc1OC,-0.24,–
CC(=O)c1c(OCC(=O)N(C)C2CCCCC2)ccc2c(C)cc(=O)oc12,3.2,–

SMILES,"activity change, positive = activation [%]",Potency
Cc1ccc(S(=O)(=O)N2CCN(C(=O)Cn3c(=O)cnc4ccccc43)CC2)c(C)c1,-6.79,–
Cc1ccc(C(=O)Oc2coc(CSc3nnc(NC(=O)c4cccs4)s3)cc2=O)cc1C,-3.29,–
CC1CCN(c2oc(-c3ccccc3F)nc2C#N)CC1,–,16.4 µM (active)
O=C(Nc1ccccc1)Nc1ccc(C(F)(F)F)cn1,8.04,–
CN(c1ccccc1)S(=O)(=O)c1cc(C(=O)N2CCN(c3ncccn3)CC2)ccc1Cl,-4.11,–
Cc1cccc(NC(=O)c2ccc(S(=O)(=O)N(C)c3ccccc3)cc2)n1,-8.84,–
Oc1ccc(/C=N/Nc2ccc(C(F)(F)F)cn2)cc1O,–,20.6 µM (active)
COc1cc(/C=N/Nc2nn3cnnc3c3ccccc23)cc(OC)c1OC,-0.781,–
CCOC(=O)CSc1nnc(NC(=O)c2cccc(S(=O)(=O)N3CCCC3)c2)s1,-2.46,–
CC1(c2ccccc2)NC(=O)N(CC(=O)N2CC(=O)Nc3ccccc32)C1=O (stereo not given),0.668,–
O=C1c2cccc3c([N+](=O)[O-])ccc(c23)C(=O)N1CC1CCCO1 (stereo not given),–,20.6 µM (active)
COc1ccc(S(=O)(=O)N2CCN(c3cnccn3)CC2)cc1,1.44,–
CCOC(=O)C1CCN(CC(=O)Nc2ccc(OC)c(S(=O)(=O)N3CCCCC3)c2)CC1,-1.03,–
CC(C)(C)OC(=O)CNC(=O)c1[nH]cnc1C(=O)N[C@@H](CCCCN)C(=O)OC(C)(C)C,-1.61,–
O=C(COC(=O)c1ccco1)Nc1ccc(Cl)cn1,0.922,–
CC(=O)c1ccc2c(ccc3ccccc32)c1,–,23.1 µM (active)
CCN(c1ccccc1)S(=O)(=O)c1cccc(C(=O)NCc2ccccc2CN2CCOCC2)c1,-11.3,–
CC(=O)Oc1ccc2c(c1)C(=O)c1ccccc1C2=O,18.5,–
COc1ccc2oc(=O)c(C(=O)NCc3ccccn3)cc2c1,10.3,–
O=C(c1noc2c1CCCC2)N1CCc2ccccc2C1,–,20.6 µM (active)
C=CCC[C@H](Cc1ccc(F)cc1)C(=O)OC[C@@H](NC(=O)[C@@H](CC=C)CC(=O)N[C@H](CO)Cc1ccccc1)C(C)(C)C,-8.04,–
CC[C@@H]1CCCCc2ccccc2[C@@H](C(=O)C[C@H](O)CC(C)=O)OC1=O,0.282,–
O=C(Nc1cccnc1)c1cc(Cl)ccc1Cl,-3.11,–
Cc1ccc(NC(=O)NC(=O)CSc2nnc(-c3ccc(OC(F)F)cc3)n2N)c(C)c1,3.7,–

SMILES,"activity change, positive = activation [%]",Potency
CCCCCCOc1ccc(OC(=O)c2cccnc2)cc1,3.9,–
CC[C@]12c3[nH]c4ccc(Cl)cc4c3CCN1C(=O)[C@@H](CC(=O)NCCCOC)C[C@@H]2C(=O)N1CCN(C(=O)C2CC2)CC1,7.73,–
CCCCOc1ccc(-c2ncc(C(=O)OCC)c(N)n2)cc1,–,10.3 µM (active)
C[C@@H]1C(c2ccc(F)cc2)=NN(c2ccc(Br)cc2)[C@H]1C(=O)N1CCOC1=O,2.71,–
CC(C)(C)OC(=O)C[C@@H]1C/C=C\C[C@@H](CC(=O)NCCO)C(=O)N[C@H](Cc2c[nH]c3ccccc23)COC1=O,0.381,–
O=C(NCc1ccco1)c1sc2cccc(F)c2c1Cl,–,18.4 µM (active)
COc1cccc(CNC(C)C(=O)Nc2ccc(S(=O)(=O)N3CCCC3)cc2)c1 (stereo not given),-3.42,–
CCN(CC)S(=O)(=O)c1ccc(N2CCCC2)c(NC(=O)c2ccc([N+](=O)[O-])o2)c1,-2.57,–
CCC(C(=O)OC)n1cnc2c(oc3ccccc32)c1=O (stereo not given),5.09,–
Cc1ccc(Oc2nc(-c3ccccn3)nc3ccccc23)cc1,-14.1,–
COc1ccc(S(=O)(=O)N2CCCCCC2)cc1NC(=O)Cc1ccc(OC)c(OC)c1,-1.59,–
O=C1COc2ccc(C(=O)COC(=O)CCOc3ccccc3)cc2N1,-1.34,–
C/C(=N\Nc1ncc(Cl)cc1Cl)c1ccc(S(=O)(=O)NCc2ccco2)cc1,0.852,–
O=C(Nc1nc(-c2cccnc2)cs1)c1ccccc1F,–,18.3 µM (active)
C[C@H](CO)N1C[C@H](C)[C@@H](CN(C)Cc2ccc(-c3ccccc3)cc2)Oc2ccc(NC(=O)Cn3cnnn3)cc2C1=O,-0.487,–
O=C(CSC(=S)N1CCOCC1)c1ccccc1,–,2.06 µM (active)
O=C(OCCN1C(=O)c2ccccc2C1=O)Oc1ccccc1,0.764,–
Cc1ccccc1NC(=O)CSC(=O)c1ccccc1,-4.93,–
CCCc1cc(C(=O)Nc2ccc(Cl)cn2)cs1,–,2.31 µM (active)
O=C(Nc1nnc(-c2ccccc2)o1)c1cccc(S(=O)(=O)N2CCOCC2)c1,-10.2,–
Cc1ccc(S(=O)(=O)NC[C@H]2O[C@@H](n3cnc4c(N)ncnc43)[C@H](O)[C@@H]2O)s1,4.37,–
O=C(Nc1ccc(NC(=O)c2ccccc2F)cc1)c1ccccc1F,9.59,–
O=C(OCC(=O)N1CCCCCC1)c1ccc(Cl)nc1,0.144,–
